Laboratory results as given in PubChem BioAssay (EPA / NIEHS).
The source made the active and inactive calls. Rule for the calls: active = hit-call score of the fitted dose curve at least 0.9, where 1 is the maximum; inactive = score below 0.9.

Experiments:
Details in all cases: mRNA level, 48 h; actives raise or lower the signal
[1] = read-out: Glutathione S-Transferase (GSTA2), GSTA2 (gene 2939); experiment: LTEA_HepaRG_GSTA2: Life Technologies and Expression Analysis (LTEA) Assay for Glutathione S-Transferase (GSTA2) using HepaRG (AID 2283497)
Summary of the method: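 Differentiated human HepaRG cells were exposed in duplicate for 48 h in serum-free induction medium, 8 points from 100 uM top in half-log steps, 0.5% DMSO. GSTA2 mRNA was measured by TaqMan qRT-PCR, normalized to ACTB, GAPDH and POLR2A; bidirectional fit versus DMSO.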

[2] = read-out: Glutamate-cysteine ligase catalytic (GCLC), GCLC (gene 2729); experiment: LTEA_HepaRG_GCLC: Life Technologies and Expression Analysis (LTEA) Assay for Glutamate-cysteine ligase catalytic (GCLC) using HepaRG (AID 2283498)
Summary of the method: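 Differentiated HepaRG cells exposed 48 h in serum-free induction medium, eight-point half-log series topping at 100 uM in 0.5% DMSO, duplicates. GCLC mRNA by qRT-PCR normalized to ACTB, GAPDH and POLR2A, fitted bidirectionally versus DMSO.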

[3] = read-out: growth arrest and DNA damage 45 (GADD45G), GADD45G (gene 10912); experiment: LTEA_HepaRG_GADD45G: Life Technologies and Expression Analysis (LTEA) Assay for growth arrest and DNA damage 45 (GADD45G) using HepaRG (AID 2283499)
Summary of the method: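 Differentiated human HepaRG cells, 48 h post-plating, exposed 48 h in serum-free induction medium to 8 half-log concentrations (top 100 uM, 0.5% DMSO) in duplicate. GADD45G mRNA measured by Fluidigm TaqMan qRT-PCR, normalized to ACTB, GAPDH, POLR2A; bidirectional fit versus DMSO.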

[4] = read-out: Glutamate-cysteine ligase regulatory (GCLM), GCLM (gene 2730); experiment: LTEA_HepaRG_GCLM: Life Technologies and Expression Analysis (LTEA) Assay for Glutamate-cysteine ligase regulatory (GCLM) using HepaRG (AID 2283500)
Summary of the method: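 Differentiated HepaRG cells exposed 48 h in serum-free induction medium to eight half-log concentrations up to 100 uM (0.5% DMSO). GCLM mRNA by TaqMan qRT-PCR, normalized to ACTB, GAPDH and POLR2A; bidirectional fit versus DMSO.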

[5] = read-out: Glutathione S-transferase M3 (GSTM3), GSTM3 (gene 2947); experiment: LTEA_HepaRG_GSTM3: Life Technologies and Expression Analysis (LTEA) Assay for Glutathione S-transferase M3 (GSTM3) using HepaRG (AID 2283501)
Summary of the method: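 Differentiated human HepaRG cells were exposed in duplicate for 48 h in serum-free induction medium, 8 points from 100 uM top in half-log steps, 0.5% DMSO. GSTM3 mRNA was measured by TaqMan qRT-PCR, normalized to ACTB, GAPDH and POLR2A; bidirectional fit versus DMSO.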

[6] = read-out: Heat shock 70 kDa protein 1 (HSPA1A), gene 3303; experiment: LTEA_HepaRG_HSPA1A: Life Technologies and Expression Analysis (LTEA) Assay for Heat shock 70 kDa protein 1 (HSPA1A) using HepaRG (AID 2283502)
Summary of the method: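 Human HepaRG cells in serum-free induction medium were exposed in duplicate for 48 h to 8 half-log concentrations, highest 100 uM, in 0.5% DMSO. HSPA1A mRNA read by TaqMan qRT-PCR, normalized to ACTB, GAPDH, POLR2A, fitted bidirectionally against DMSO.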

[7] = read-out: Hypoxia-inducible factor 1-alpha (Homo sapiens) (UniProt Q16665); experiment: LTEA_HepaRG_HIF1A: Life Technologies and Expression Analysis (LTEA) Assay for Hypoxia-inducible factor 1 (HIF1A) Trancription factor using HepaRG (AID 2283503)
Summary of the method: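 Differentiated HepaRG cells in serum-free induction medium exposed 48 h, in duplicate, to 8-point half-log series from 100 uM in 0.5% DMSO. HIF1A mRNA measured by TaqMan qRT-PCR, normalized to ACTB/GAPDH/POLR2A, fitted bidirectionally versus DMSO.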

[8] = read-out: 3-Hydroxy-3-Methylglutaryl-CoA Synthase 2 (HMGCS2), HMGCS2 (gene 3158); experiment: LTEA_HepaRG_HMGCS2: Life Technologies and Expression Analysis (LTEA) Assay for 3-Hydroxy-3-Methylglutaryl-CoA Synthase 2 (HMGCS2) using HepaRG (AID 2283504)
Summary of the method: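 Human HepaRG cells in serum-free induction medium were exposed in duplicate for 48 h to 8-point half-log series from 100 uM top in 0.5% DMSO. HMGCS2 mRNA measured by TaqMan qRT-PCR, normalised to ACTB, GAPDH, POLR2A; bidirectional fit versus DMSO.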

HGF (gene 3082) = experiment: LTEA_HepaRG_HGF: Life Technologies and Expression Analysis (LTEA) Assay for Hepatocyte Growth Facto (HGF) using HepaRG (AID 2283505)
Summary of the method: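 Differentiated HepaRG cells in serum-free induction medium exposed 48 h in duplicate, 8 half-log concentrations from 100 uM in 0.5% DMSO. HGF mRNA by qRT-PCR, normalised to ACTB, GAPDH, POLR2A; bidirectional fitting.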

[9] = read-out: Insulin Like Growth Factor 1 (IGF1), IGF1 (gene 3479); experiment: LTEA_HepaRG_IGF1: Life Technologies and Expression Analysis (LTEA) Assay for Insulin Like Growth Factor 1 (IGF1) using HepaRG (AID 2283506)
Summary of the method: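 Differentiated HepaRG cells in serum-free induction medium, exposed 48 h in duplicate to 8 half-log concentrations up to 100 uM in 0.5% DMSO. IGF1 mRNA by Fluidigm qRT-PCR, normalised to ACTB, GAPDH and POLR2A.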

[10] = read-out: Intercellular Adhesion Molecule 1 (ICAM1), ICAM1 (gene 3383); experiment: LTEA_HepaRG_ICAM1: Life Technologies and Expression Analysis (LTEA) Assay for Intercellular Adhesion Molecule 1 (ICAM1) using HepaRG (AID 2283507)
Summary of the method: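 Differentiated human HepaRG cells in serum-free induction medium exposed 48 h in duplicate to 8 half-log concentrations (top 100 uM, 0.5% DMSO). ICAM1 mRNA quantified by TaqMan qRT-PCR, normalized to ACTB, GAPDH and POLR2A; bidirectional fitting versus DMSO.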

[11] = read-out: Insulin-like growth factor-binding protein 1 (IGFBP1), IGFBP1 (gene 3484); experiment: LTEA_HepaRG_IGFBP1: Life Technologies and Expression Analysis (LTEA) Assay for Insulin-like growth factor-binding protein 1 (IGFBP1) using HepaRG (AID 2283508)
Summary of the method: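 HepaRG cells, plated 48 h then switched to serum-free induction medium, exposed in duplicate for 48 h to 8-point half-log series from 100 uM in 0.5% DMSO. mRNA measured by qRT-PCR, normalized to ACTB/GAPDH/POLR2A; bidirectional fit versus DMSO.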

[12] = read-out: Interleukin 6 (IL6), IL6 (gene 3569); experiment: LTEA_HepaRG_IL6: Life Technologies and Expression Analysis (LTEA) Assay for Interleukin 6 (IL6) using HepaRG (AID 2283509)
Summary of the method: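 HepaRG cells exposed in duplicate for 48 h to eight half-log concentrations, top 100 uM, in 0.5% DMSO serum-free induction medium. mRNA measured by qRT-PCR, normalized to ACTB, GAPDH and POLR2A. Bidirectional fit versus DMSO.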

[13] = read-out: Interleukin 6 Receptor (IL6R), IL6R (gene 3570); experiment: LTEA_HepaRG_IL6R: Life Technologies and Expression Analysis (LTEA) Assay for Interleukin 6 Receptor (IL6R) using HepaRG (AID 2283510)
Summary of the method: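 Differentiated HepaRG cells, plated 48 h, then exposed in duplicate for 48 h in serum-free induction medium to 8 half-log concentrations (top 100 uM, 0.5% DMSO). IL6R mRNA measured by TaqMan qRT-PCR, normalized to ACTB/GAPDH/POLR2A; bidirectional fit vs DMSO.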

[14] = read-out: Potassium channel subfamily K member 1 (KCNK1), KCNK1 (gene 3775); experiment: LTEA_HepaRG_KCNK1: Life Technologies and Expression Analysis (LTEA) Assay for Potassium channel subfamily K member 1 (KCNK1) using HepaRG (AID 2283511)
Summary of the method: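 Differentiated HepaRG cells, 48 h exposure in serum-free induction medium with 0.5% DMSO; 8 concentrations, half-log from 100 uM, duplicate. KCNK1 mRNA by qRT-PCR, normalized to ACTB, GAPDH, POLR2A; bidirectional fit vs DMSO.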

[15] = read-out: Keratin 19 (KRT19), KRT19 (gene 3880); experiment: LTEA_HepaRG_KRT19: Life Technologies and Expression Analysis (LTEA) Assay for Keratin 19 (KRT19) using HepaRG (AID 2283512)
Summary of the method: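 Differentiated HepaRG cells in serum-free induction medium, exposed 48 h in duplicate to 8 half-log concentrations up to 100 uM in 0.5% DMSO. KRT19 mRNA by qRT-PCR, normalized to ACTB, GAPDH, POLR2A; bidirectional fit vs DMSO.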

[16] = read-out: JUN Transcription Factor, JUN (gene 3725); experiment: LTEA_HepaRG_JUN: Life Technologies and Expression Analysis (LTEA) Assay for JUN Transcription Factor using HepaRG (AID 2283513)
Summary of the method: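 HepaRG cells, 48 h post-plating, exposed 48 h in serum-free induction medium to 8-point half-log series (top 100 uM, 0.5% DMSO), duplicate; mRNA by qRT-PCR (TaqMan, Fluidigm), normalized to ACTB/GAPDH/POLR2A; bidirectional fit vs DMSO.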

[17] = read-out: Lipase C (LIPC), LIPC (gene 3990); experiment: LTEA_HepaRG_LIPC: Life Technologies and Expression Analysis (LTEA) Assay for Lipase C (LIPC) using HepaRG (AID 2283514)
Summary of the method: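 HepaRG cells, 48 h after plating, treated in duplicate for 48 h in serum-free induction medium over 8 half-log concentrations from 100 uM, 0.5% DMSO. LIPC mRNA by TaqMan qRT-PCR normalized to ACTB/GAPDH/POLR2A; bidirectional fit versus DMSO.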

[18] = read-out: Lipoprotein lipase (LPL), LPL (gene 4023); experiment: LTEA_HepaRG_LPL: Life Technologies and Expression Analysis (LTEA) Assay for Lipoprotein lipase (LPL) using HepaRG (AID 2283515)
Summary of the method: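 Differentiated HepaRG cells, plated 48 h, then exposed 48 h in serum-free induction medium to 8 concentrations (top 100 uM, half-log steps) in 0.5% DMSO, duplicate. LPL mRNA measured by qRT-PCR, normalized to ACTB, GAPDH and POLR2A.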

[19] = read-out: MicroRNA 122 (MIR122), gene 406906; experiment: LTEA_HepaRG_MIR122: Life Technologies and Expression Analysis (LTEA) Assay for MicroRNA 122 (MIR122) using HepaRG (AID 2283516); note: the transcript read is the microRNA miR-122
Summary of the method: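 Differentiated human HepaRG cells in serum-free induction medium exposed 48 h to 8 half-log concentrations from 100 uM in 0.5% DMSO, duplicate. MIR122 quantified by Fluidigm TaqMan qRT-PCR, normalised to ACTB, GAPDH, POLR2A; fold change fitted bidirectionally versus DMSO.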

Measured: outcome

Hypoxia-inducible factor 1-alpha (Homo sapiens), sequence (Q16665 whole entry, looked up): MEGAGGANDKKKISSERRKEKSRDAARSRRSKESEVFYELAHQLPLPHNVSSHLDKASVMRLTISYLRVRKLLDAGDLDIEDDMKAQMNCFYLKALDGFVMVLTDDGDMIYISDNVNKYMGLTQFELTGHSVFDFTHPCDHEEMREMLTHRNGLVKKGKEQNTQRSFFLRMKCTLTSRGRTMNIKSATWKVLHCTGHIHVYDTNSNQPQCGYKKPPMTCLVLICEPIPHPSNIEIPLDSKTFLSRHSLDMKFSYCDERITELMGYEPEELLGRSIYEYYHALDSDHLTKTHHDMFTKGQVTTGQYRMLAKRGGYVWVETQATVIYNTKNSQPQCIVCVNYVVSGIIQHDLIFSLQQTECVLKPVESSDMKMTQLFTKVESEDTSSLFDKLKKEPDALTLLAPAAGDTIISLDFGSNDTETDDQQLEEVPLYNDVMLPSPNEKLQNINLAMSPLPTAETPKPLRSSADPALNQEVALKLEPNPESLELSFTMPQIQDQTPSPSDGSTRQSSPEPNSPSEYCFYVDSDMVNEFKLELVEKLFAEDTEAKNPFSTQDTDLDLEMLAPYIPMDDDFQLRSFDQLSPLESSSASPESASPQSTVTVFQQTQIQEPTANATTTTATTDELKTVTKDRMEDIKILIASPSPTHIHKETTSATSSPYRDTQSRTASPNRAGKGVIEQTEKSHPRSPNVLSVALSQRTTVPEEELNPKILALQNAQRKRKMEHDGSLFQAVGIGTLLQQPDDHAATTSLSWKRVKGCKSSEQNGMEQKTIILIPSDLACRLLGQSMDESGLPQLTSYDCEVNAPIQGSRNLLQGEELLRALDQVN

CCCCCCCCCCCCCO
not listed: [19]
inactive: all other assays above

Oc1ccc2c(c1)OC[C@@H](N1CCC(O)(c3ccc(F)cc3)CC1)[C@H]2O
inactive: all assays above

CCCCN(CCCC)CCCC
not listed: [10] | [19]
inactive: all other assays above
